Laboratory results published in the supplement of paper PMC5662767.
Where “and” joins values, the source holds several entries; their conditions need not be identical. Equal entries are not always repeated. Structures can show the parent of a compound that is named as a salt.

Tested on: Drosophila S2 cl14 SmoIP sensor cells
Experiment: normalized SmoIP GFP fluorescence (untreated unstimulated = 0%, untreated Hh-stimulated = 100%); higher = more Smo activation sensor fluorescence
Conditions: compound concentration: 2 uM, 24 h
[1] = stimulation: Hh conditioned medium (+Hh)
[2] = stimulation: mock conditioned medium (-Hh)
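Also: flow cytometry read-out as median GFP intensity of gated cells, compounds added 30 min before Hh-conditioned or mock medium, mock-treated cells serving as unstimulated baseline.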

| SMILES | normalized SmoIP GFP fluorescence [1] | normalized SmoIP GFP fluorescence [2] |
| --- | --- | --- |
| CS(=O)(=O)c1cccc(CNc2nc(Nc3ccc4c(c3)CCC(=O)N4)ncc2C(F)(F)F)c1 | 209% | 71.5% |
| Nc1ncnc2c1c(-c1cccc(OCc3ccccc3)c1)cn2C1CC(CN2CCCC2)C1 (centres undefined) | 117% | 5.45% |
| CN(C)Cc1ccc(S(=O)(=O)n2ccc(/C=C/C(=O)NO)c2)cc1 [resminostat-ras2410] | 140% | -5.8% |
| O=C(/C=C/c1ccc(O)c(O)c1)OCCc1ccccc1 [caffeic-acid-phenethyl-ester] | 114% | 71.8% |
| Nc1nnc(-c2cccc(Cl)c2Cl)c(N)n1 [lamotrigine] | 101% | -3.5% |
| CC(C)(C#N)c1cc(Cn2cncn2)cc(C(C)(C)C#N)c1 [Anastrozole] | 109% | -2.96% |
| FC(F)(F)c1ccc(/C=C/c2nc(COc3ccc(CCCCn4ccnn4)cc3)co2)cc1 [Mubritinib-TAK-165] | 149% | -0.747% |
| CC#CCn1c(N2CCC[C@@H](N)C2)nc2c1c(=O)n(Cc1nc(C)c3ccccc3n1)c(=O)n2C [linagliptin-bi-1356] | 118% | -0.264% |
| O=c1cc(-c2ccc(O)cc2)oc2cc(O)cc(O)c12 [Apigenin] | 140% | -2.19% |
| Cc1cc(C)c(CNC(=O)c2cc(-c3ccc(CN4CCOCC4)cc3)cc3c2cnn3C2CCCC2)c(=O)[nH]1 | 104% | -0.264% |
| CC(=O)Nc1ccc(C(=O)Nc2ccccc2N)cc1 [ci994-tacedinaline] | 129% | -4.13% |
| CCOc1cc([C@@H](CS(C)(=O)=O)N2C(=O)c3cccc(NC(C)=O)c3C2=O)ccc1OC | 142% | -14.5% |
| CC(=O)Nc1nc2c(Oc3cc(-c4ccc(C(F)(F)F)cc4)ncn3)cccc2s1 | 111% | -4.7% |
| CN1CCN(c2nc(C3=C(c4c[nH]c5ccccc45)C(=O)NC3=O)c3ccccc3n2)CC1 [sotrastaurin-aeb071] | 131% | 40.1% |
| CN1C2CCCC1CC(NC(=O)c1nn(C)c3ccccc13)C2 (centres undefined) [Granisetron-Hydrochloride] | 103% | 3.72% |
| CN(C)CCC(c1ccc(Br)cc1)c1ccccn1 (centres undefined) [brompheniramine] | 138% | -5.17% |
| CCCCCCCCCCCCc1ccc(S(=O)(=O)Nc2nncs2)cc1 | 111% | 1.03% |
| C[C@H](N[C@@H](CCc1ccccc1)C(=O)O)C(=O)N1CCC[C@H]1C(=O)O [Enalaprilat] | 117% | -0.265% |
| O=S(=O)(c1cccc2cnccc12)N1CCCNCC1 [Fasudil-HCl(HA-1077)] | 97% | -3.93% |
| CCOc1cc2ncc(C#N)c(Nc3ccc(OCc4ccccn4)c(Cl)c3)c2cc1NC(=O)/C=C/CN(C)C [Neratinib(HKI-272)] | 105% | -15.6% |
| O=C(CCCCCCNC(=O)c1cnc(N(c2ccccc2)c2ccccc2)nc1)NO [rocilinostat-acy-1215] | 114% | 6.2% |
| Nc1nc(=O)n([C@@H]2CS[C@H](CO)O2)cc1F [Emtricitabine] | 111% | -14.7% |
| CC(C)n1nc(-c2ccc3oc(N)nc3c2)c2c(N)ncnc21 | 73.9% | -0.889% |
| CNCCc1ccccn1 [betahistine-dihydrochloride] | 98.3% | -3.05% |

| SMILES | normalized SmoIP GFP fluorescence [1] | normalized SmoIP GFP fluorescence [2] |
| --- | --- | --- |
| Nc1nc(N)c2nc(-c3cccc(O)c3)cnc2n1 | 108% | -4.7% |
| Cn1cnc2c(F)c(Nc3ccc(Br)cc3Cl)c(C(=O)NOCCO)cc21 | 126% | 42.9% |
| NCC(=O)Nc1ccc(-n2nc(C(F)(F)F)cc2-c2ccc3c(ccc4ccccc43)c2)cc1 | 100% | 0.812% |
| CN1CCN(C2=Nc3cc(Cl)ccc3Nc3ccccc32)CC1 [Clozapine(Clozaril)] | 119% | 0.154% |
| c1ccc2c(c1)CCCC2C1=NCCN1 (centres undefined) [tetrahydrozoline-hcl] | 115% | -0.491% |
| Cc1cccc(-c2nn3c(c2-c2ccnc4ccc(C(N)=O)cc24)CCC3)n1 | 110% | -15.4% |
| Cc1cc([C@@H](C)Nc2ccccc2C(=O)O)c2nc(N3CCOCC3)cc(=O)n2c1 | 94.8% | -5.22% |
| CNCc1ccc(-c2[nH]c3cc(F)cc4c3c2CCNC4=O)cc1 | 115% | 0.489% |
| O=C(O)C1(Cc2cccc(Nc3nccs3)n2)CCC(Oc2cccc(Cl)c2F)CC1 (centres undefined) | 179% | 24.4% |
| CNC(=O)c1cc(Oc2ccc(NC(=O)Nc3ccc(Cl)c(C(F)(F)F)c3)c(F)c2)ccn1 | 100% | 27.4% |
| C[C@]12CCC(=O)C=C1[C@@H]1C[C@@H]1[C@H]1[C@@H]3[C@@H]4C[C@@H]4[C@@]4(CCC(=O)O4)[C@@]3(C)CC[C@@H]12 [Drospirenone] | 110% | 1.03% |
| Cc1cccc(-c2[nH]ncc2-c2ccc3ncccc3n2)n1 [repsox] | 109% | -0.378% |
| COc1cc2c(N3CCN(C(=O)Nc4ccc(OC(C)C)cc4)CC3)ncnc2cc1OCCCN1CCCCC1 [Tandutinib-(MLN518)] | 99.7% | 1.89% |
| C#Cc1cccc(Nc2ncnc3cc4c(cc23)OCCOCCOCCO4)c1 [icotinib] | 93.3% | -1.63% |
| CN1CCN(C2CCN(C(=O)Nc3cc(Oc4ccc(NC(=O)C5(C(=O)Nc6ccc(F)cc6)CC5)c(F)c4)ccn3)CC2)CC1 [golvatinib-e7050] | 125% | 12.5% |
| Cc1cc(Nc2ncc(Cl)c(Nc3ccccc3S(=O)(=O)C(C)C)n2)c(OC(C)C)cc1C1CCNCC1 | 113% | 3.77% |
| COc1ccc(-c2ccc3ncc4c(c3c2)n(-c2ccc(N3CCNCC3)c(C(F)(F)F)c2)c(=O)n4C)cn1 | 66.3% | -7.6% |
| C[C@H]1COC2=C1C(=O)C(=O)c1c2ccc2c1CCCC2(C)C [Cryptotanshinone] | 115% | -9.22% |
| CC(C)c1cc(C(C)C)c(CC(=O)NS(=O)(=O)Oc2c(C(C)C)cccc2C(C)C)c(C(C)C)c1 [Avasimibe(CI-1011)] | 111% | -15.8% |
| Cc1c(OCC(F)(F)F)ccnc1C[S+]([O-])c1nc2ccccc2[nH]1 (centres undefined) [Lansoprazole] | 104% | -1.13% |
| Cc1cc(OCc2nnc(SC3CCCC3)n2-c2cccnc2)ccc1-c1ccc(S(C)(=O)=O)cc1 | 96.7% | 13.7% |
| CCN(Cc1ccncc1)C(=O)C(CO)c1ccccc1 (centres undefined) [tropicamide] | 104% | -2.82% |
| CC1C(=O)OC2C(O)C34C5CC(C(C)(C)C)C36C(OC(=O)C6O)OC4(C(=O)O5)C12O (centres undefined) [Ginkgolide-B] | 85.5% | 0.489% |
| C[C@H](Oc1cc(-c2cnn(C3CCNCC3)c2)cnc1N)c1c(Cl)ccc(F)c1Cl [s-crizotinib] | 114% | 7.39% |

| SMILES | normalized SmoIP GFP fluorescence [1] | normalized SmoIP GFP fluorescence [2] |
| --- | --- | --- |
| Cn1c(=O)c2[nH]cnc2n(C)c1=O [Aminophylline(Truphylline)] | 98.8% | -6.51% |
| COc1ccc2cc(CCC(C)=O)ccc2c1 [nabumetone] | 103% | -2.2% |
| Cc1[nH]nc2ccc(-c3cncc(OC[C@@H](N)Cc4ccccc4)c3)cc12 | 134% | 8.54% |
| CC(C)N(CCCNC(=O)Nc1ccc(C(C)(C)C)cc1)C[C@H]1O[C@@H](n2ccc3c(N)ncnc32)[C@H](O)[C@@H]1O | 106% and 111% | -4.13% and -1.12% |
| N=C(N)NC(=N)NCCc1ccccc1 [Phenformin-hydrochloride] | 151% | -9.04% |
| CCOC(=O)[C@H](CCc1ccccc1)N[C@@H](C)C(=O)N1[C@@H](C(=O)O)C[C@@H]2CCC[C@@H]21 [Ramipril(Altace)] | 137% | -16.3% |
| CC(C)(C)NS(=O)(=O)c1cncc(-c2cc(F)c3nc(N)nn3c2)c1 | 104% | -4.47% |
| O=c1ncn2nc(Sc3ccc(F)cc3F)ccc2c1-c1c(Cl)cccc1Cl | 79.3% | -2.64% |
| C/C=C1\[C@H]2C=C(C)C[C@]1(N)c1ccc(=O)[nH]c1C2 [(-)-Huperzine-A] | 139% | -7.42% |
| CC(C)N(CCCNC(=O)Nc1ccc(C(C)(C)C)cc1)C[C@H]1O[C@@H](n2cc(Br)c3c(N)ncnc32)[C@H](O)[C@@H]1O | 140% | 0.986% |
| CCN(CC)CCOc1ccc(/C(=C(\Cl)c2ccccc2)c2ccccc2)cc1 [Clomifene-citrate-Serophene] | 139% | -11.6% |
| CCOC(=O)[C@H](CCc1ccccc1)N[C@@H](C)C(=O)N1Cc2ccccc2C[C@H]1C(=O)O [quinapril-hydrochloride-accupril] | 125% | 2.95% |
| c1cc(-c2cnn3cc(-c4ccc(N5CCNCC5)cc4)cnc23)c2cccnc2c1 | 120% | 2.12% |
| COC1CCN(C(=O)c2cc(Cc3n[nH]c(=O)c4ccccc34)ccc2F)CC1 | 103% | -3.5% |
| Cc1onc(-c2ccccc2)c1-c1ccc(S(N)(=O)=O)cc1 [valdecoxib] | 104% | -5.49% |
| CC1CCN(CC[C@H]2CCCN2S(=O)(=O)c2cccc(O)c2)CC1 | 108% | 1.21% |
| COc1cc(N2CCC(N)CC2)ccc1Nc1ncc(Cl)c(-c2c[nH]c3ccccc23)n1 | 113% | -2.48% |
| Cc1ccc(F)c(NC(=O)Nc2ccc(-c3cccc4[nH]nc(N)c34)cc2)c1 | 115% | 0.274% |
| C#Cc1cccc(Nc2ncnc3cc(OC)c(OCCCCCCC(=O)NO)cc23)c1 | 128% | 29.7% |
| C[N+]1(C)[C@@H]2C[C@@H](OC(=O)C(O)(c3cccs3)c3cccs3)C[C@H]1[C@@H]1O[C@@H]12 [Tiotropium-Bromide-hydrate] | 114% | 0.334% |
| NC(=O)[C@@H](CCC(F)(F)F)N(Cc1ccc(-c2ncon2)cc1F)S(=O)(=O)c1ccc(Cl)cc1 | 116% | 0.489% |
| CN(C)C/C=C/C(=O)Nc1cc2c(Nc3ccc(F)c(Cl)c3)ncnc2cc1O[C@H]1CCOC1 | 121% | 7.92% |
| O=C(O)/C=C/c1ccc(Cn2ccnc2)cc1 [Ozagrel] | 116% | -2.46% |
| COc1cc(-c2ncn(/C=C\C(=O)OC(C)C)n2)cc(C(F)(F)F)c1 | 98.3% | -0.889% |
